In the supplement of paper PMC6555819:

Tests used:
Assay in all cases: PBM binding z-score (relative to random genomic background probes); higher = stronger binding; sequences stand for … in GC…GCGATTGACAGCGTAGAATGAAGG
[1] = tested on: FXR:RXRa (NR concentration 270 nM, RXRa partner concentration 90 nM)
Outline: (§1)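 Binding z-scores take random background probes as their reference. They come from custom Agilent 4×180K protein-binding microarrays incubated 1 h with ligand-free nuclear receptor dimers, with antibodies against each partner (one per run) detecting binding. Scanned fluorescence was regression-normalized.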

[2] = tested on: LXRa:RXRa (NR concentration 270 nM, RXRa partner concentration 90 nM)
Outline: as §1

[3] = tested on: LXRa homodimer (NR concentration 270 nM)
Outline: as §1

[4] = tested on: LXRb:RXRa (NR concentration 270 nM, RXRa partner concentration 90 nM)
Outline: as §1

[5] = tested on: LXRb homodimer (NR concentration 270 nM)
Outline: as §1

[6] = tested on: PPARa:RXRa (NR concentration 270 nM, RXRa partner concentration 90 nM)
Outline: as §1

[7] = tested on: PPARg:RXRa (NR concentration 180 nM, RXRa partner concentration 90 nM)
Outline: as §1

[8] = tested on: PPARg:RXRa 270nM:90nM, anti-RXR (NR concentration 270 nM, RXRa partner concentration 90 nM)
Outline: as §1

[9] = tested on: PPARg:RXRa 30nM:10nM, anti-RXR (NR concentration 30 nM, RXRa partner concentration 10 nM)
Outline: as §1

[10] = tested on: PPARg:RXRa 90nM:30nM, anti-RXR (NR concentration 90 nM, RXRa partner concentration 30 nM)
Outline: as §1

[11] = tested on: PPARg:RXRa DBDmut IVT, anti-RXR (DBD mutation: RXRa K156A/R161A, NR concentration 270 nM, RXRa partner concentration 90 nM)
Outline: as §1

[12] = tested on: PPARg:RXRa IVT, anti-PPARg (NR concentration 270 nM, RXRa partner concentration 90 nM)
Outline: as §1

[13] = tested on: PPARg DBDmut:RXRa IVT, anti-PPARg (DBD mutation: PPARg1 K132A/R137A, NR concentration 270 nM, RXRa partner concentration 90 nM)
Outline: as §1

[14] = tested on: PPARg DBDmut IVT, anti-PPARg (DBD mutation: PPARg1 K132A/R137A, NR concentration 270 nM)
Outline: as §1

[15] = tested on: PPARg homodimer (NR concentration 180 nM)
Outline: as §1

[16] = tested on: PXR:RXRa (NR concentration 270 nM, RXRa partner concentration 90 nM)
Outline: as §1

[17] = tested on: PXR homodimer (NR concentration 270 nM)
Outline: as §1

[18] = tested on: RARa:RXR (NR concentration 270 nM, RXRa partner concentration 90 nM)
Outline: as §1

[19] = tested on: RARa homodimer (NR concentration 270 nM)
Outline: as §1

[20] = tested on: RARb:RXRa (NR concentration 270 nM, RXRa partner concentration 90 nM)
Outline: as §1

Sequence	PBM binding z-score [1]	PBM binding z-score [2]	PBM binding z-score [3]	PBM binding z-score [4]	PBM binding z-score [5]	PBM binding z-score [6]	PBM binding z-score [7]	PBM binding z-score [8]	PBM binding z-score [9]	PBM binding z-score [10]	PBM binding z-score [11]	PBM binding z-score [12]	PBM binding z-score [13]	PBM binding z-score [14]	PBM binding z-score [15]	PBM binding z-score [16]	PBM binding z-score [17]	PBM binding z-score [18]	PBM binding z-score [19]	PBM binding z-score [20]
TCATATAGGGAAAGGTGAAAGTCGAACGATATGA	0.779	1.31	-0.25	1.43	-0.112	2.68	2.13	3.56	4.47	3.88	2.4	2.31	0.712	0.709	0.702	0.972	0.00313	1.74	0.496	1.78
AGAATTAGGTTATTAAGATCAGGGAATTGCGGTC	0.488	0.607	0.495	0.404	0.244	1.87	1.99	2.31	1.74	1.58	6.63	5.44	1.55	1.27	1.3	0.5	0.468	0.229	1.73	0.932
ATCTCTAGGTAAAAGTTCGGTGAATCCCGAGGAT	0.161	0.141	0.132	0.00747	0.757	2.68	5.39	6.18	4.88	6.61	2.29	2.74	1.06	1.26	0.445	0.402	0.883	0.471	0.857	0.906
GCTTGTAGATCAAGTTTAAGAAAGACTAAGCTAA	-0.477	-0.231	-0.318	-0.15	-0.39	0.142	-0.204	-0.0876	-0.116	-0.107	0.956	0.313	0.0425	0.223	-0.136	0.206	0.211	0.203	-0.548	-0.0982
CCTTACGGATCACTGACAGGTTATAGCATTTGGA	0.345	0.818	0.768	0.559	0.661	0.447	0.638	0.275	0.461	0.192	0.71	-0.0645	0.405	0.544	0.811	0.356	0.678	0.397	1.14	0.471
ACTAGCAGGCCAAGTTAGGGTCACTCAAACAAAG	1.87	1.73	-0.142	2.55	-0.86	3.36	0.753	1.38	-0.00931	1.07	0.489	1.32	0.153	-0.603	1.07	3	0.292	3.73	-0.482	2.86
CAAACTAGGTCAAGAGGTCAAAATCCGCTTCCCG	6.73	6.04	5.14	5.6	1.75	6.65	9.69	8.11	7.03	8.2	7.82	8.13	1.85	1.15	4.78	5.89	1.57	7.65	1.73	5.35
GCTCGGAGGACCAGGTCAGAGCTTTGTCCGTAGA	0.0133	-0.0636	-0.562	-0.241	-1.47	0.776	-0.725	-0.204	-1.11	-0.616	-0.0233	-0.0399	-1.45	-1.52	-0.553	0.343	-0.875	0.505	-0.985	1.35
GCAGACAGGTGAAACGCAGGTAACTCACGGTGGC	-0.0802	0.186	-0.449	-0.389	-1.17	0.612	0.796	-0.183	-0.533	-0.11	1.05	0.811	0.104	-0.094	-0.18	-0.51	-0.98	0.0228	-0.454	0.558
ACTTACGGGTCAACGAGGCTATAGCACGCGTATA	7.11	4.24	0.0789	3.85	0.747	5.82	5.21	4.87	1.81	3.64	3.07	3.98	0.121	1.38	1.92	3.59	0.421	4.16	0.515	4.01
CCTACTGGGCCACAAAGGTCATTGATGCCGATAA	4.47	5.11	4.74	4.39	0.772	5.25	6.17	5.75	3.17	5.54	4.98	5.53	0.0367	-0.795	3.95	5.34	5.11	5.76	1.78	4.2
CGTCAAAGTTCAAGGTACCGTAACAGAAAGCAGC	6.16	5.65	3.11	3.48	0.91	4.61	4	4.81	1.82	3.9	0.47	1.61	0.0848	0.822	2.35	3.99	2.46	3.45	0.789	5.08
CCTCGGAGGACAGAAGGTCACAGCTGTCCGCTTT	2.65	3.33	0.899	2.27	-0.713	3.54	0.989	2.62	-0.00709	1.83	0.643	1.32	-1.36	-2.05	2.05	3.33	-0.204	4.13	1.25	3.77
CCGACTGGGGCAAAGGTTACCGTACTCAGTACGA	1.69	1.59	-0.472	1.95	-1.15	5.78	10.6	9.35	9.56	9.91	4.82	5.85	0.024	-0.75	1.93	2.04	-0.837	3.75	-0.437	2.39
